# Assay outcomes deposited in PubChem BioAssay by National Center for Advancing Translational Sciences (NCATS).
# The list is not random: actives were taken first. Their share in the collection is about 11%.
# HEK cytotox = Cytotoxic Profiling in HEK 293 Cell Line of Diverse Libraries Using Quantitative High-Throughput Screening. 94,000 compounds, 6.6% hits. HEK 293 viability, ATP luminescence (CellTiter-Glo), 48-72 h. Potency, µM (series often up to 115 µM), actives largely listed as inhibitors; note: nearly all actives have a fitted effect of over 60% in size
#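 ATP-coupled CellTiter-Glo luminescence served as viability read-out, recorded 10 min after reagent addition at room temperature. HEK 293 cells, 250 cells/well, had been incubated with pintool-transferred compound for 48 or 72 hr at 37 degree Celsius.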
# hNpr1 antagonist = Natriuretic polypeptide receptor (hNpr1) antagonism - Primary qHTS; Potency, µM (doses to about 46.3 µM), actives largely listed as inhibitors; 76,000 compounds, 1.6% hits; AID 1347048, 2019; HEK293 hNpr1 GloSensor cGMP, ANP-stimulated luminescence; calls by dose curve; note: nearly all actives have a fitted effect of over 60% in size
# Target sequence (P16066 whole entry, looked up): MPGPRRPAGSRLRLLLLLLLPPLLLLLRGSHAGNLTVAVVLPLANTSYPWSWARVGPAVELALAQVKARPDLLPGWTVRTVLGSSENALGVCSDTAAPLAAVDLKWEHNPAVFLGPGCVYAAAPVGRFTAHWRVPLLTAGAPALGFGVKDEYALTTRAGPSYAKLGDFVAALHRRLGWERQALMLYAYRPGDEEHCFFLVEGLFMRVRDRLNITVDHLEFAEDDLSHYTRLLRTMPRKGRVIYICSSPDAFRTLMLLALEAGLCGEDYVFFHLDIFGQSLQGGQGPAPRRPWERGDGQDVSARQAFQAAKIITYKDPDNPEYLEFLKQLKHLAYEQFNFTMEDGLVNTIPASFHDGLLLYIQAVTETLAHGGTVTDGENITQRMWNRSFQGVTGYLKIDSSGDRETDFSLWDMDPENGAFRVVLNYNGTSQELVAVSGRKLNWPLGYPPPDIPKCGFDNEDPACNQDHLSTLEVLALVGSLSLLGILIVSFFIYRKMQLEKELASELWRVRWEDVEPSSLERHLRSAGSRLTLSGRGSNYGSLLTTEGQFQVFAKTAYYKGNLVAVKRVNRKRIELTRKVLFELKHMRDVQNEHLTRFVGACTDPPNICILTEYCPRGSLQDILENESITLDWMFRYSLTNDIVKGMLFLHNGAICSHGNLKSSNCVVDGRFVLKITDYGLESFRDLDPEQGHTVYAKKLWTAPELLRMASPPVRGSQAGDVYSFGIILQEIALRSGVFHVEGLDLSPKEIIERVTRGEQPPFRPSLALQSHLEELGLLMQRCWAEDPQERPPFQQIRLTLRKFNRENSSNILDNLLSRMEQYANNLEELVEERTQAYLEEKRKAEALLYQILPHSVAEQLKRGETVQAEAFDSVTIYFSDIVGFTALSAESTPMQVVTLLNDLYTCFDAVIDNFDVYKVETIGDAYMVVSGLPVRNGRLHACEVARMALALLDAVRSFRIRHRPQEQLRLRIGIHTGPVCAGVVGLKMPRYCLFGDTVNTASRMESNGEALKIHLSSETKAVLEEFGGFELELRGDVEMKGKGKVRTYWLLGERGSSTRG
#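 Compound pre-incubated 30 min at room temperature on GloSensor-loaded HEK293 cells stably carrying hNpr1 and the pGS-40F cGMP biosensor. Stimulation uses hNppA at 0.1 nM final; luminescence is taken at baseline and 20 min post-agonist.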
# 3T3 cytotox = Cytotoxic Profiling in NIH 3T3 Cell Line of Diverse Libraries Using Quantitative High-Throughput Screening; AID 1345082, 2018; 94,000 compounds, 4.3% hits; NIH 3T3 viability, CellTiter-Glo ATP luminescence, 48-72 h; Potency, µM (highest dose often 96.7 µM), hits mostly inhibitors; note: nearly all actives have a fitted effect of over 55% in size
#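 Mouse fibroblast NIH 3T3 cells, 400 per well, received compound via pintool and were incubated for 48 or 72 hr prior to CellTiter-Glo ATP luminescence measurement.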
# FLuc inh = Firefly luciferase inhibition profiling of diverse chemical library using quantitative high-throughput screening | AID 1347043, 2019 | purified P. pyralis luciferase, luminescence, biochemical | Potency, µM (highest dose often 115 µM), most hits filed as inhibitors | 76,000 compounds, 2.5% hits; note: nearly all actives have a fitted effect of over 65% in size
#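 FLuc 10nM, D-luciferin 10uM, ATP 10uM, Mg acetate 10mM, Tris acetate pH 7.5, Tween/BSA; cpd qHTS; enzyme added last; CCD luminescence.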
# Hits are given with their value; 0 = inactive; ? = inconclusive; - = no result given. Unless noted, calls come from the whole dose curve; as a rule, active = well fitted curve in the direction sought with a large enough effect; inconclusive = small, poorly fitted or top-dose-only effect, or another doubt; inactive = no such curve, though single readings can be large; an effect the other way counts as inactive or inconclusive.
SMILES,HEK cytotox,hNpr1 antagonist,3T3 cytotox,FLuc inh
N#Cc1cccc(-c2c(C(=O)NCc3ccccc3F)nc3sccn23)c1,0,-,0,-
Cn1cc(-c2ccnc(N3CCOCC3)c2)c2nc(COc3ccc(Cl)cc3)cn2c1=O,?,?,28µM,?
O=C(CCc1ccc(-c2ccc(Cl)cc2)[nH]1)N[C@@H]1C[C@@H]2OCC[C@@H]21,79µM,0,?,0
COc1ccc2cc1Nc1ccc(cc1)C[C@H](NCc1cccc(C(=O)O)c1)C(=O)N(C)[C@H](C(=O)Nc1ccccc1OCc1ccccc1)C2,?,0,?,0
COCCn1c(=O)c(C(=O)N2CCN([S+](=O)([O-])c3cccc(C(F)(F)F)c3)CC2)nc2cccnc21,0,-,0,-
COc1ccc(-c2[nH]nc3ncc(-c4cccc(F)c4)nc23)c(C)c1,?,0,?,0
O=C(NC1CCN(c2cc(-c3ccc(F)cc3)[nH]n2)CC1)c1ccc(OC(F)(F)F)cc1,20µM,0,28.2µM,0
COc1ccc2nc3n(c2c1)[C@@H](CNCc1ccc(C(=O)O)cc1)COC3,0,0,0,0
COc1ccc(-c2cc(N3CCOCC3=O)c3cncn3c2)cc1OC,0,0,?,0
CNc1ncc(C(=O)N2CCCC(CCc3ccc(F)cc3)C2)cn1 (centres undefined),?,0,?,0
c1ccc(-c2nnc([C@H]3CCN(C4CCC4)C3)o2)cc1,?,0,0,25µM
COc1cccc(C(=O)N2CC(Oc3ccc(-c4nc(-c5ccccc5)no4)cc3)C2)c1,22µM,0,?,0
Cc1nn(-c2ccccc2)c2c1C(C(C)C)N(C1CCN(C(=O)C3CCCC3)C1)C2=O (centres undefined),?,-,20µM,-
O=C(C[C@@H]1CCNC[C@@H]1Cc1cc(-c2ccccc2)on1)NCc1cccs1,89.1µM,0,?,0
O=C(NC1CCN(c2cc(-c3ccc(Cl)cc3)[nH]n2)C1)c1ccc2[nH]ccc2c1 (centres undefined),?,0,39.8µM,?
COc1cccc(Nc2cnc3ccc(N4CCOCC4)nn23)c1,0,0,?,0
Cc1nc(CNC(=O)CCN2Cc3ccccc3OC(c3ccccc3F)C2)cs1 (centres undefined),0,0,0,0
CCCCn1c(=O)c(C(=O)NCC2CCCCC2)nc2cccnc21,35.5µM,-,?,-
c1ccc(-n2cc(CN3CCCC(OCc4cccnc4)C3)nn2)cc1 (centres undefined),0,0,0,0
N#Cc1cccc(NC(=O)O[C@@H]2CO[C@H]3[C@@H]2OC[C@@H]3Nc2nccc(-c3ccc4c(c3)OCO4)n2)c1,28.2µM,0,?,0
CNC(=O)c1cc(C2CC2)nc2c1c(C1CCCN1C(=O)c1c(C)noc1C)nn2C (centres undefined),0,-,0,-
CN(C)[S+](=O)([O-])c1ccc2c(c1)OCCN(Cc1cccc(Cl)c1)C2,79.4µM,0,?,0
COc1ccccc1C(=O)N1CCCC(C(=O)N2CCCC(c3nc4ncccc4[nH]3)C2)C1 (centres undefined),0,-,0,-
Cc1ccc(C(=O)N2CCC3(CC2)CC(CO)N(C(=O)c2ccccc2)C3)s1 (centres undefined),0,-,0,-
COc1ccccc1-c1cc(C(=O)Nc2ccc(Cl)cc2)c2cnn(C)c2n1,22.4µM,-,?,-
SMILES,HEK cytotox,hNpr1 antagonist,3T3 cytotox,FLuc inh
Cc1noc(C)c1-c1cc(-c2cccc(O)c2)cn2cncc12,?,0,25µM,0
Cc1ccc(CN2CCn3c(nn(-c4ccc([N+](=O)[O-])cc4)c3=O)C2)cc1,45µM,?,?,0
COc1ccc(-c2ccc3ncc(Nc4cccc(F)c4)n3n2)cc1OC,63.1µM,0,?,0
COc1cccc([S+](=O)([O-])N2CCC3(CC2)COc2ccccc2NC3=O)c1,0,0,0,0
c1ccc(CN2CCC[C@H]2c2nc(-c3ccnc(N4CCOCC4)c3)no2)nc1,?,0,35µM,0
Cc1cccc(-c2cccc(CN3CCC(N[S+](=O)([O-])c4c(C)noc4C)CC3)c2)c1,28µM,-,32µM,-
O=C(NCc1ccc(Cl)cc1)c1ccc2nnc(C3CCCC3)n2c1,?,-,31.6µM,-
c1ccc(Oc2ccccc2-c2cc3c(cn2)CN(Cc2ccncc2)CCN3)cc1,?,0,?,0
CC(C)C(=O)N1CCCC1C(=O)N1CCC(c2nc3ncccc3[nH]2)CC1 (centres undefined),0,-,0,-
Cc1nn(-c2ccccc2)c2c1C(C1CC1)N(C1CCN(Cc3ccccc3Cl)CC1)C2=O (centres undefined),0,-,0,-
COc1ccc(-c2nc3cc(C(=O)NCCCc4ccccc4)ccc3o2)cn1,0,-,0,-
O=C(COc1ccc(-c2nnc3n2CCCC3)cc1)Nc1cccc(Br)c1,?,0,?,0
CC1=C[C@@H](CNC(=O)CCC(=O)O)[C@H](C(C)C)C[C@H]1Cc1nc2ccc(C)cc2[nH]1,0,0,0,0
CCc1ccc(CN2CCCC(CO)(Cc3ccc(F)cc3F)C2)cc1 (centres undefined),?,0,79µM,0
Cc1cc2cc(-c3c(C)noc3C)nc(-c3ccccc3)c2o1,?,0,?,0
Cn1ncc2c(C(=O)NCc3ccc4c(c3)OCO4)cc(-c3ccccc3C(F)(F)F)nc21,35.5µM,-,?,-
Clc1cc(NC2CCCCCC2)n2nccc2n1,89.1µM,0,?,0
CC(=O)Nc1ccc(CN(C)Cc2ccccc2C(F)(F)F)cc1,89µM,0,?,0
O=C(Cc1c[nH]c2ncc(-c3ccc(F)cc3)cc12)N1CCOCC1,?,?,?,56µM
CN(C)CCNc1cc(-c2ccc3ccccc3n2)c2cc[nH]c2n1,40µM,0,?,0
COc1ccc(-c2noc([C@@H]3CCCN3C(=O)c3cc(F)cc(F)c3)n2)cc1OC,?,0,?,0
O=C(NCc1cccnc1)c1ccc(-c2ccc(N3CCSCC3)nc2)cc1,10µM,11.2µM,4.47µM,?
O=C(Nc1cnc(-c2ccc(Cl)cc2)nc1)c1cccc(F)c1,?,0,0,7.9µM
CC(C)N(Cc1cccc(N2CCN(C(=O)c3c(Cl)cccc3Cl)CC2)c1F)[S+](C)(=O)[O-],79µM,-,?,-
COc1ccccc1C(=O)N1CCCn2nc(C)c(-c3ccccc3OCc3ccccc3)c21,?,0,?,0
O=C(c1cccc2[nH]ccc12)N1CCC(n2cc(-c3nc(-c4ccccc4)no3)nn2)C1 (centres undefined),?,11µM,?,?
COc1cccc(CCC(=O)N2CCCC(c3nnnn3-c3ccccc3)C2)c1 (centres undefined),0,-,?,-
CN1CCN(c2cc(=O)c3ccnc(-c4cccc(CO)c4)c3o2)CC1,0,0,?,0
O=C(c1ccccc1F)N1CCN(C(=O)c2nc3cccnc3n(C3CC3)c2=O)CC1,0,-,0,-
